Inconclusive results are not listed. Active and inactive are the calls of the source. Unless noted, the call rests on the fitted dose curve; in most records, active means well fitted curve in the direction sought with a large enough effect in the repeat runs; inconclusive means weak or mixed curves; inactive means no such curve, though single readings can be large; an effect the other way counts as inactive or inconclusive.
Key:
[1] = A CellTox Green Cytotoxicity Assay to monitor cytotoxicity in HepG2 cells - 8 hour (AID 1224890); further: nearly all actives have a fitted effect of over 45% in size
How it was run: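 HepG2 cells were seeded together with the CellTox Green dye at 600 cells/well, left 5 h at 37 C/5% CO2, then given compounds in DMSO. Fluorescence from dye bound to dead-cell DNA was read repeatedly over 40 h of treatment at 37 C.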

[2] = qHTS assay to identify small molecule antagonists of the estrogen receptor alpha (ER-alpha) signaling pathway using the BG1 cell line in the presence of 0.1 nM 17-beta-estradiol - cell viability counter screen (AID 1259241); further: nearly all actives have a fitted effect of over 40% in size
How it was run: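 Live-cell protease activity (CellTiter-Fluor fluorescence, 30 min) was read in the same wells after VM7Luc4E2 cells had been exposed to compounds with 0.1 nM 17beta-estradiol for 22 hr at 37C.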

[3] = qHTS assay to identify small molecule antagonists of the androgen receptor (AR) signaling pathway using the MDA cell line in the presence of 0.5 nM R1881 - cell viability counter screen (AID 1259242); further: nearly all actives have a fitted effect of over 45% in size
How it was run: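 MDA-kb2 cells (human breast carcinoma, stably carrying MMTV-luciferase reporter) were exposed to compounds with 0.5 nM R1881 (final) for 16 hr at 37C, 0% CO2; viability then read as live-cell protease fluorescence (CellTiter-Fluor, 30 min) in the same wells.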

[4] = target: Estrogen receptor (Homo sapiens) (UniProt P03372); assay: qHTS assay to identify small molecule antagonists of the estrogen receptor alpha (ER-alpha) signaling pathway using the BG1 cell line in the presence of 0.1 nM 17-beta-estradiol (AID 1259244); further: nearly all actives have a fitted effect of over 50% in size
How it was run: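 VM7Luc4E2 cells (endogenous full-length ER-alpha, stable 4xERE-luciferase) were grown 5 days in phenol red-free medium with charcoal-stripped FBS, then exposed 22 h at 37C to compounds plus 0.1 nM (final) 17beta-estradiol; ONE-Glo luminescence read-out.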

[5] = qHTS assay to identify small molecule phospholipidosis (PLD) inducers (AID 1259344; active means well fitted curve in the direction sought with a large enough effect; an effect the other way counts as inactive or inconclusive)
How it was run: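 HepG2 cells, 900/well, treated with compound plus LipidTOX Red for 24 h at 37 C; amiodarone positive and DMSO negative controls. Fixed with paraformaldehyde/Hoechst, then high-content imaging scored LipidTOX pit count and integrated intensity per well and per cell.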

[6] = qHTS assay to identify small molecule HDAC inhibitors (AID 1259364); further: top concentration of the series differs between compounds; nearly all actives have a fitted effect of over 45% in size
How it was run: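 Wild-type HCT-116 cells were plated overnight, exposed to compounds for 2 h at 37 °C, then given HDAC-Glo class I/II luminogenic reagent for 30 min at room temperature before luminescence was read.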

[7] = qHTS assay to identify small molecule agonists of the sonic hedgehog signaling (Shh) pathway - cell viability counter screen (AID 1259366); further: nearly all actives have a fitted effect of over 50% in size
How it was run: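 CellTiter-Fluor fluorescence read-out, 1 hr at 37C, added after 23hr compound exposure. Cells: 3T3 Gli1-Luc, an NIH/3T3 clone with stably integrated Gli1-Luc reporter, plated 4hr before compound.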

[8] = qHTS assay to identify small molecule antagonists of the sonic hedgehog signaling (Shh) pathway - cell viability counter screen (AID 1259367); further: nearly all actives have a fitted effect of over 55% in size
How it was run: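 NIH/3T3-derived Gli1-Luc reporter cells, 2,000/well, plated 4 hr before compound addition, then stimulated with conditioned medium for 24 hr at 37C. Viability measured in the same wells by CellTiter-Fluor fluorescence, reagent added at 23 hr for 1 hr.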

[9] = qHTS assay to identify small molecule antagonists of the sonic hedgehog signaling (Shh) pathway (AID 1259369; calls by dose curve; further: nearly all actives have a fitted effect of over 45% in size)
How it was run: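 NIH/3T3-derived 3T3Gli1-Luc cells with stably integrated Gli1-Luc reporter were preincubated 4hr at 37 C, then given compounds in DMSO plus Shh conditioned medium and incubated 24hr. Firefly luciferase luminescence read after 30min reagent at room temperature.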

[10] = target: Estrogen receptor beta (Homo sapiens) (UniProt Q92731); assay: qHTS assay to identify small molecule agonists of the estrogen receptor beta (ER-beta) signaling pathway (AID 1259377; active means well fitted activation curve with a large enough effect in the signal ratio in the repeat runs, not every such curve was filed as active; the % refers to the signal ratio)
How it was run: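 Beta-lactamase reporter readout: fluorescence of LiveBLAzer B/G FRET substrate after 2 h at room temperature, following 16 h compound treatment of ER-beta-UAS-bla HEK293T cells at 37C in 2% charcoal-stripped FBS medium.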

[11] = target: Estrogen receptor beta (Homo sapiens) (UniProt Q92731); assay: qHTS assay to identify small molecule antagonists of the estrogen receptor beta (ER-beta) signaling pathway (AID 1259378; active means well fitted inhibition curve with a large enough effect in the signal ratio in the repeat runs, not every such curve was filed as active; the % refers to the signal ratio)
How it was run: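 ER-beta-UAS-bla HEK293T cells in 2% charcoal-stripped FBS medium treated with compound plus 1nM final 17-beta-estradiol for 16 hr at 37C. Beta-lactamase reporter read by FRET substrate fluorescence after 2 hours at room temperature.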

[12] = qHTS assay to identify small molecule agonists of the androgen receptor (AR) signaling pathway in the presence of an antagonist - cell viability counter screen (AID 1259379); further: series mostly up to about 92 µM; nearly all actives have a fitted effect of over 25% in size
How it was run: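 MDA-kb2 human breast carcinoma cells (stable MMTV-luciferase, AR/GR responsive) were seeded 3,000 cells/well, pre-incubated 5 hr at 37C without CO2, then given 3.0uM nilutamide and compounds at 15 concentrations for 16 hr. Viability was read by CellTiter-Fluor fluorescence.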

[13] = qHTS assay to identify small molecule agonists of the estrogen receptor beta (ER-beta) signaling pathway - cell viability counter screen (AID 1259380); further: nearly all actives have a fitted effect of over 30% in size
How it was run: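 ER-beta-UAS-bla HEK293T cells in medium with 2% charcoal-stripped FBS were preincubated 6 hr at 37C, dosed with compound in DMSO for 16 hr, then after the bla read, CellTiter-Glo was added for 30 min at room temperature; luminescence recorded.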

[14] = qHTS assay to identify small molecule antagonists of the estrogen receptor beta (ER-beta) signaling pathway - cell viability counter screen (AID 1259382); further: series mostly up to about 92 µM; nearly all actives have a fitted effect of over 55% in size
How it was run: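 ER-beta-UAS-bla HEK293T cells (2,000/well, 2% charcoal-stripped FBS) were pre-incubated 6 hr at 37C, then given compound plus 1nM final 17-beta-estradiol for 16 hr. Viability was read in the same wells by CellTiter-Glo luminescence after 30 min at room temperature.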

[15] = target: Estrogen receptor (Homo sapiens) (UniProt P03372); assay: qHTS assay to identify small molecule agonists of the estrogen receptor alpha (ER-alpha) signaling pathway in the presence of an antagonist (AID 1259383; calls by dose curve; further: top concentration of the series differs between compounds; nearly all actives have a fitted effect of over 15% in size)
How it was run: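 VM7Luc4E2 cells (endogenous full-length ER-alpha, 4×ERE-luciferase) were precultured 5 days in phenol red-free medium with 10% charcoal-stripped FBS, given 10.0nM ICI-182,780 (final), then treated with compounds at 15 concentrations for 22hr at 37C; luminescence read with ONE-Glo.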

[16] = qHTS assay to identify small molecule agonists or antagonists of the thyroid stimulating hormone receptor (TSHR) signaling pathway - wild type cell line counter screen (AID 1259384; calls by dose curve)
How it was run: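 Wild-type Hek293 cells, 800/well, 18 h at 37C, then compound with Ro20-1724 for 30 min RT. cAMP by HTRF (cAMP-d2/anti-cAMP cryptate), 1 h RT, fluorescence read. 15 concentrations, triplicates.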

[17] = qHTS assay to identify small molecule HDAC inhibitors - cell viability counter screen (AID 1259365); further: series mostly up to about 92 µM; nearly all actives have a fitted effect of over 50% in size
How it was run: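 HCT-116 (wild type), 1,500 cells/well, overnight 37C/5% CO2; compound in DMSO 2hr; CellTiter-Glo 30min RT; luminescence read.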

[18] = qHTS assay to identify small molecule agonists of the sonic hedgehog signaling (Shh) pathway (AID 1259368; calls by dose curve; further: series mostly up to about 92 µM; nearly all actives have a fitted effect of over 15% in size)
How it was run: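 NIH/3T3-derived 3T3Gli1-Luc cells carrying a stably integrated Gli1 response element–firefly luciferase reporter were plated, left 4 hr at 37 C, then given compounds in DMSO for 24 hr. Luminescence was read 30 min after adding luciferase reagent.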
On the % scale 0 is the no-effect control and ±100 the full control effect.

Chain of Estrogen receptor (Homo sapiens) (P03372 whole entry, looked up): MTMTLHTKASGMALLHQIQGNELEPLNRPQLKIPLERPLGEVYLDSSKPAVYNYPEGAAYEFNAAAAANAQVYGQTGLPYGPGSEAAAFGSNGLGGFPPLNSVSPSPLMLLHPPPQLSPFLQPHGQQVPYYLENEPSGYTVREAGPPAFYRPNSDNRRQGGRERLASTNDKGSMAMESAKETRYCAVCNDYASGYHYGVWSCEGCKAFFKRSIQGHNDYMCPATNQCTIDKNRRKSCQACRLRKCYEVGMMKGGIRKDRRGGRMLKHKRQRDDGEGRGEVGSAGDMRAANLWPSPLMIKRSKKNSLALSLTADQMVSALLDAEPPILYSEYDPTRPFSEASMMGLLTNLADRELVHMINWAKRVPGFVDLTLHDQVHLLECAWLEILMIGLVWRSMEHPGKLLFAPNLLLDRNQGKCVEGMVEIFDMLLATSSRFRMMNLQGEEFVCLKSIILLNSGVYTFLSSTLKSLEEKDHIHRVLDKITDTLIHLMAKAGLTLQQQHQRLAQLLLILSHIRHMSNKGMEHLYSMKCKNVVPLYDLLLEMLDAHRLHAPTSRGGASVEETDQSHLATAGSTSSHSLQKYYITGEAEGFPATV
Chain of Estrogen receptor beta (Homo sapiens) (Q92731 whole entry, looked up): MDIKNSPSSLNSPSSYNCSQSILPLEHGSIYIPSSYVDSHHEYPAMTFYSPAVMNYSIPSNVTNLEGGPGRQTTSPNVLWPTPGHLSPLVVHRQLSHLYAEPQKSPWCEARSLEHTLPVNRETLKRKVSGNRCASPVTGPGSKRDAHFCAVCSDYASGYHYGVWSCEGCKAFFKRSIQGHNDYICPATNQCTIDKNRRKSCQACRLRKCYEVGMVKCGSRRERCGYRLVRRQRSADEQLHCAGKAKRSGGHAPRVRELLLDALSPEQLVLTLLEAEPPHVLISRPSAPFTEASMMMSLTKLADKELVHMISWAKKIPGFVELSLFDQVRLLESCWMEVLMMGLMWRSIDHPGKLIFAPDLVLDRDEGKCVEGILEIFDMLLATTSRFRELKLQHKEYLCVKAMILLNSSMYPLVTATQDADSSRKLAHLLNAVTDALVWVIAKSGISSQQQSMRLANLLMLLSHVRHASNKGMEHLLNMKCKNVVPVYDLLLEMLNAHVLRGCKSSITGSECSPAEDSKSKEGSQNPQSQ

CNCCC(Oc1ccccc1OC)c1ccccc1 (configuration not stated)
inactive: Potency [1] | Potency [2] | outcome [3] | Potency [4] | outcome [5] | Potency [6] | Potency [7] | Potency [8] | Potency [9] | outcome [10] | Potency [11] | Potency [12] | Potency [13] | outcome [14] | Potency [15] | outcome [16]

CC(C)(C)C1CCCCC1=O (configuration not stated)
inactive: Potency [1] | Potency [2] | outcome [3] | Potency [4] | Potency [6] | outcome [17] | Potency [7] | Potency [8] | Potency [18] | Potency [9] | outcome [10] | Potency [11] | Potency [12] | Potency [13] | outcome [14] | Potency [15]

COc1ccccc1OCC(O)COC(N)=O (configuration not stated)
inactive: Potency [1] | Potency [2] | outcome [3] | Potency [4] | outcome [5] | Potency [6] | outcome [17] | Potency [8] | Potency [18] | Potency [9] | Potency [12] | Potency [13] | outcome [14] | Potency [15] | outcome [16]

COc1cc(N)c(Cl)cc1C(=O)NC1CCN(Cc2ccccc2)CC1
inactive: Potency [1] | Potency [2] | outcome [3] | Potency [4] | outcome [5] | Potency [6] | outcome [17] | Potency [7] | Potency [8] | Potency [18] | outcome [10] | Potency [11] | Potency [12] | outcome [14] | Potency [15] | outcome [16]

CC(CNC1CCCCC1)OC(=O)c1ccccc1 (configuration not stated)
inactive: Potency [1] | Potency [2] | outcome [3] | Potency [4] | outcome [5] | Potency [6] | Potency [8] | Potency [9] | outcome [10] | Potency [11] | Potency [12] | Potency [13] | outcome [14] | Potency [15] | outcome [16]

Cc1c(-c2ccccc2)oc2c(C(=O)OCCN3CCCCC3)cccc2c1=O
inactive: Potency [1] | Potency [2] | outcome [3] | Potency [4] | outcome [5] | Potency [6] | outcome [17] | Potency [7] | Potency [8] | Potency [18] | outcome [10] | Potency [12] | Potency [13] | outcome [14] | Potency [15] | outcome [16]

CCN[C@H]1CN(CCCOC)S(=O)(=O)c2sc(S(N)(=O)=O)cc21
inactive: Potency [1] | Potency [2] | outcome [3] | Potency [4] | outcome [5] | Potency [6] | outcome [17] | Potency [7] | Potency [18] | Potency [9] | outcome [10] | Potency [11] | Potency [12] | outcome [14] | Potency [15] | outcome [16]

COc1ccc(S(=O)(=O)Nc2nnc(CC(C)C)s2)cc1
inactive: Potency [1] | Potency [2] | outcome [3] | Potency [4] | outcome [5] | Potency [6] | outcome [17] | Potency [7] | Potency [8] | Potency [18] | Potency [9] | outcome [10] | Potency [11] | Potency [12] | outcome [14] | Potency [15]

CC(=O)N[C@@H](CC(C)C)C(=O)O
inactive: Potency [1] | Potency [2] | outcome [3] | Potency [4] | outcome [5] | Potency [6] | outcome [17] | Potency [8] | Potency [18] | Potency [9] | Potency [12] | Potency [13] | outcome [14] | Potency [15]

O=c1oc2c(O)c(O)cc3c(=O)oc4c(O)c(O)cc1c4c23
inactive: cytotoxicity increase [1] -1.27% [at 15.8 µM] | activity change, negative = cytotoxicity [2] 3.69% [at 19 µM] | viability change, negative = cytotoxic [3] -6.98% [at 19 µM] | activity change, negative = inhibition [4] 1.12% [at 19 µM] | outcome [5] | activity change, negative = inhibition [6] -0.133% [at 19 µM] | activity change, negative = cytotoxicity [17] 2.83% [at 19 µM] | viability change, negative = cytotoxic [7] -17.2% [at 19 µM] | activity change [18] -1.7% [at 18.9 µM, hits give high values] | activity change, negative = inhibition [9] 14.9% [at 19 µM] | activation [10] 0.261% [at 19 µM] | activity, negative = inhibition [11] -0.396% [at 19 µM] | activity change, negative = cytotoxicity [12] -4.09% [at 19 µM] | activity change, negative = cytotoxicity [13] 7.11% [at 19 µM] | activity change, negative = cytotoxicity [14] -1.21% [at 19 µM] | activation [15] -0.711% [at 19 µM]

CCCCCCCCOC(=O)CCCCCCCCC(=O)OCCCCCCCC
inactive: Potency [1] | Potency [2] | outcome [3] | Potency [4] | Potency [6] | outcome [17] | Potency [7] | Potency [8] | Potency [18] | Potency [9] | outcome [10] | Potency [11] | Potency [12] | outcome [14] | Potency [15]

C=CCc1cc(OC)c(O)c(C(=O)NCCO)c1
inactive: Potency [1] | Potency [2] | outcome [3] | Potency [4] | outcome [5] | Potency [6] | outcome [17] | Potency [18] | Potency [9] | Potency [12] | Potency [13] | outcome [14] | Potency [15] | outcome [16]

CCC(=O)Nc1ccc(O)cc1
inactive: Potency [1] | Potency [2] | outcome [3] | Potency [4] | outcome [5] | Potency [6] | outcome [17] | Potency [8] | Potency [18] | Potency [9] | Potency [12] | outcome [14] | Potency [15] | outcome [16]

CCN(CCCc1ccccc1)CCCc1ccccc1
inactive: Potency [1] | Potency [2] | outcome [3] | Potency [4] | outcome [5] | Potency [6] | outcome [17] | Potency [7] | Potency [8] | Potency [18] | Potency [9] | outcome [10] | Potency [15] | outcome [16]

CCOC(=O)[C@H](CCc1ccccc1)N[C@@H](C)C(=O)N1Cc2cc(OC)c(OC)cc2C[C@H]1C(=O)O
inactive: Potency [1] | Potency [2] | outcome [3] | Potency [4] | outcome [5] | Potency [6] | outcome [17] | Potency [7] | Potency [8] | Potency [18] | Potency [9] | outcome [10] | Potency [11] | Potency [12] | Potency [13] | outcome [14] | Potency [15] | outcome [16]

CCCCN1C[C@H](O)[C@@H](O)[C@H](O)[C@H]1CO
inactive: Potency [1] | Potency [2] | outcome [3] | Potency [4] | outcome [5] | Potency [6] | outcome [17] | Potency [7] | Potency [8] | Potency [18] | Potency [9] | Potency [12] | Potency [13] | outcome [14] | Potency [15] | outcome [16]
